This is an account of results in PubChem BioAssay (Tox21).

Experiment [1] in a line: qHTS assay for small molecules that induce genotoxicity in human embryonic kidney cells expressing luciferase-tagged ATAD5 (AID 651632). Also: nearly all actives have a fitted effect of over 15% in size. An outline of the steps: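 Reporter cells (HEK293T) express luciferase-tagged ATAD5, a protein that accumulates after DNA damage. Treat 16 hr at 37C/5% CO2, add Amplite, wait 30 min at RT, and read luminescence.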
In general terms: In qHTS, concentration-response curves come from the screen itself.

Experiment [2] in a line: qHTS assay for small molecule agonists of the p53 signaling pathway - cell viability (AID 651633; calls by dose curve;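 also: p53RE-bla HCT reporter cells with a stable beta-lactamase p53 reporter; series mostly up to about 83 µM; nearly all actives have a fitted effect of over 30% in size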). An outline of the steps: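 p53RE-bla cells were treated with compound for 16 hours at 37 C. Cytotoxicity was then measured as CellTiter-Glo luminescence after 30 min at room temperature.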
Experiment [3] can be described thus: qHTS assay for small molecules that induce genotoxicity in human embryonic kidney cells expressing luciferase-tagged ATAD5 - cell viability (AID 651634; calls by dose curve; also: nearly all actives have a fitted effect of over 25% in size; also: potency is read from the fitted curve at half-maximal effect). The procedure, abridged:
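Seeding of 2,000 HEK293T ATAD5-luciferase cells per well preceded pin-tool compound transfer. Plates sat 15.5 hr at 37C under 5% CO2, then fluorescence was read after 30 min with CellTiter-Fluor.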

Experiment [4] in a line: qHTS assay for small molecule disruptors of the mitochondrial membrane potential - cell viability (AID 720634; calls by dose curve; also: nearly all actives have a fitted effect of over 20% in size; also: potency is read from the fitted curve at half-maximal effect). An outline of the steps: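 Measuring cytotoxicity alongside mitochondrial potential, the screen quantified ATP by luminescence in HepG2 cells after 1 hr compound incubation and a 30 min room-temperature CellTiter-Glo step.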
Experiment [5] is described as follows: qHTS assay for small molecule disruptors of the mitochondrial membrane potential (AID 720635). An outline of the steps:
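HepG2 cells exposed to compound 1 hr at 37C, then Mito-MPS dye 30 min. Ratio read of aggregate (540/590 nm) versus monomer (490/535 nm) fluorescence.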

Experiment [6] in a line: qHTS assay to test for compound auto fluorescence at 535 nm (green) in HepG2 cells (AID 720675).
Experiment [7] is described as follows: qHTS assay to test for compound auto fluorescence at 460 nm (blue) in HEK293 cells (AID 720678). An outline of the steps:
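Blue read-out at excitation 405 nm and emission 460 nm follows overnight compound exposure of HEK293 cells at 37C in 5% CO2. Activity is given as auto fluorescence equivalency to triamterene.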

Experiment [8] in a line: qHTS assay to test for compound auto fluorescence at 590 nm (red) in HEK293 cells (AID 720679). An outline of the steps: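 Red channel, Ex/Em 540/590nm; signal expressed as equivalency to Rose Bengal sodium. HEK293, 2,000 cells/well, 10% dialyzed FBS; 23 nL compound pinned after 4-5 hr attachment; overnight 37C/5% CO2 before reading.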
Experiment [9] can be described thus: qHTS assay to test for compound auto fluorescence at 590 nm (red) in HepG2 cells (AID 720674). An outline of the steps: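 Seeding: 2,000 HepG2 cells/well, MEM/10% FBS, overnight 37 C. Dosing: compound vs DMSO. Incubation: 1 hr, 37 C, 5% CO2. Read: fluorescence 540 ex/590 em, Rose Bengal sodium as red reference.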

Records with an inconclusive call do not appear. Active and inactive are the calls of the source. Unless noted, calls follow the shape of the dose curve; as a rule, active = well fitted curve in the direction sought with a large enough effect in the repeat runs; inconclusive = weak or mixed curves; inactive = no such curve, though single readings can be large; an effect the other way counts as inactive or inconclusive.

Take `COc1cc(/C=C/C(=O)N2CCN(CC(=O)N3CCCC3)CC2)cc(OC)c1OC`: the Potency result in experiment [1], in [2], in experiment [3], in [4], in [5] and in experiment [6] was “inactive” each time. The Potency entry in [7] and in [8] was “inactive” each time.

For the compound `CN1CCN2c3ncccc3Cc3ccccc3C2C1` (centres undefined), the Potency entry in experiment [1], in experiment [2], in experiment [3], in [4], in [5] and in [6] was “inactive” in each case. The Potency result in experiment [7] and in experiment [8] was “inactive” throughout.

`CC(CN1c2ccccc2Sc2ccc(S(=O)(=O)N(C)C)cc21)N(C)C` (centres undefined): the Potency result in [1], in experiment [2], in [3], in [4], in experiment [9] and in [6] was “inactive” in each case. Moreover, the Potency result in experiment [7] and in [8] was “inactive” throughout.

In the case of `C[C@]12CCC(=O)C=C1CC[C@@H]1[C@@H]2[C@@H](O)C[C@@]2(C)[C@H]1CC[C@]2(O)C(=O)COP(=O)(O)O`, the Potency entry in experiment [1], in experiment [2], in experiment [3], in experiment [4], in experiment [9] and in experiment [6] was “inactive” in each case. Moreover, the Potency result in [7] and in [8] was “inactive” throughout.

For the compound `CO[C@H]1O[C@@H]2O[C@@]3(C)CC[C@H]4[C@H](C)CC[C@@H]([C@H]1C)[C@@]24OO3`, the Potency result in experiment [1], in experiment [2], in experiment [3], in [4], in [5] and in experiment [6] was “inactive” each time. The Potency result in experiment [7] and in experiment [8] was “inactive” each time.

Consider `CN(C)C=Nc1c(I)cc(I)c(CCC(=O)O)c1I`, for which the Potency entry in experiment [1], in experiment [2], in [3], in experiment [4], in experiment [9] and in experiment [6] was “inactive” in each case. Besides, the Potency entry in experiment [7] and in experiment [8] was “inactive” each time.

As to `CCCCC/C=C\CCC(=O)N[C@H]1[C@H](Oc2c3cc4cc2Oc2ccc(cc2Cl)[C@@H](O[C@@H]2O[C@H](CO)[C@@H](O)[C@H](O)[C@H]2NC(C)=O)[C@@H]2NC(=O)[C@H](NC(=O)[C@@H]4NC(=O)[C@H]4NC(=O)[C@@H](Cc5ccc(c(Cl)c5)O3)NC(=O)[C@H](N)c3ccc(O)c(c3)Oc3cc(O)cc4c3)c3ccc(O)c(c3)-c3c(O[C@H]4O[C@H](CO)[C@@H](O)[C@H](O)[C@@H]4O)cc(O)cc3[C@@H](C(=O)O)NC2=O)O[C@H](CO)[C@@H](O)[C@@H]1O`, the Potency result in experiment [1], in [2], in experiment [3], in experiment [4], in experiment [9] and in experiment [6] was “inactive” in each case. Moreover, the Potency entry in experiment [7] and in experiment [8] was “inactive” each time.

In the case of `CC(C)NCC(O)COc1ccccc1-n1cccc1` (centres undefined), the Potency entry in experiment [1], in [2], in [3], in experiment [4], in experiment [9] and in [6] was “inactive” each time. For the same compound, the Potency result in experiment [7] and in [8] was “inactive” in each case.

With `CCOC(=O)c1cc(-c2ccccc2)nc2ccc(C)cc12`, the Potency result in [1], in experiment [2], in [3], in [4], in [9] and in experiment [6] was “inactive” throughout. Also, the Potency result in experiment [7] and in experiment [8] was “inactive” each time.

As to `NC(=O)OCC(O)COc1ccc(Cl)cc1` (centres undefined), the Potency result in experiment [1], in experiment [2], in [3], in experiment [4], in experiment [9] and in [6] was “inactive” in each case. Further, the Potency entry in experiment [7] and in experiment [8] was “inactive” throughout.

Take `CCOC(=O)Oc1c(OC)cc(C(=O)O[C@@H]2C[C@@H]3CN4CCc5c([nH]c6cc(OC)ccc56)[C@H]4C[C@@H]3[C@H](C(=O)OC)[C@H]2OC)cc1OC`: the Potency entry in experiment [1], in experiment [2], in experiment [3], in [9], in experiment [6] and in experiment [7] was “inactive” in each case. Also, the Potency entry in [8] is “inactive”. The Potency in experiment [4] was 10.1 µM (active).

Take `CN1CCc2c(c3ccccc3n2Cc2ccccc2)C1`: the Potency entry in experiment [1], in [2], in [3], in [4], in experiment [9] and in [6] was “inactive” each time. Besides, the Potency result in experiment [7] and in experiment [8] was “inactive” throughout.

For `C/C1=C2N=C(/C=C3N=C(/C(C)=C4\[N-]C(C(CC(N)=O)C4(C)CCC(=O)NCC(C)OP(=O)([O-])OC4C(CO)OC(n5cnc6cc(C)c(C)cc65)C4O)C4(C)N=C1C(CCC(N)=O)C4(C)CC(N)=O)C(CCC(N)=O)C\3(C)C)C(CCC(N)=O)C/2(C)CC(N)=O.[CH3-].[Co+3]` (centres undefined), the Potency result in experiment [1], in [2], in experiment [4], in experiment [9], in experiment [6] and in [7] was “inactive” throughout. Moreover, the Potency entry in [8] was “inactive”. For the same compound, the Potency in [3] is 23.7 µM (active).

`CCN(CC)CCC(=O)N1c2ccccc2Sc2ccc(C(F)(F)F)cc21`: the Potency entry in [1], in [2], in [3], in [4], in experiment [9] and in [6] was “inactive” throughout. Moreover, the Potency entry in [7] and in [8] was “inactive” each time.

Consider `C[C@]12CC[C@@H]3c4ccc(O)cc4CC[C@H]3[C@@H]1CC[C@@H]2OP(=O)(O)O`, for which the Potency result in experiment [1], in [2], in [3], in experiment [4], in [9] and in [6] was “inactive” in each case. In addition, the Potency entry in experiment [7] and in [8] was “inactive” throughout.

As to `CC(=O)O[C@H]1CC[C@@]2(C)C(=CC[C@@H]3[C@@H]2CC[C@]2(C)C(c4cccnc4)=CC[C@@H]32)C1`, the Potency entry in experiment [1], in experiment [2], in experiment [3], in experiment [4], in [9] and in experiment [6] was “inactive” throughout. The Potency entry in experiment [7] and in experiment [8] was “inactive” throughout.

Consider `CCCCCCCCCCCCCCCC(=O)OCCC1CCN(CCCN2c3ccccc3Sc3ccc(S(=O)(=O)N(C)C)cc32)CC1`, for which the Potency result in experiment [1], in experiment [2], in experiment [3], in experiment [4], in experiment [9] and in experiment [6] was “inactive” throughout. For the same compound, the Potency result in experiment [7] and in [8] was “inactive” in each case.

In the case of `CCN(CC)CCOc1ccc2nc(N(C)C)sc2c1`, the Potency entry in experiment [1], in experiment [2], in experiment [3], in experiment [4], in experiment [9] and in [6] was “inactive” each time. The Potency entry in experiment [7] and in experiment [8] was “inactive” each time.

Take `O=C(OC1C[C@@H]2CC3C[C@H](C1)N2CC3=O)c1c[nH]c2ccccc12` (some centres undefined): the Potency result in experiment [1], in experiment [2], in experiment [3], in experiment [4], in experiment [9] and in [6] was “inactive” each time. In addition, the Potency entry in experiment [7] and in experiment [8] was “inactive” throughout.

In the case of `CC(C)[C@H](N)C(=O)OCC(CO)OCn1cnc2c(=O)[nH]c(N)nc21` (some centres undefined), the Potency entry in experiment [1], in [2], in [3], in experiment [4], in experiment [9] and in experiment [6] was “inactive” each time. Also, the Potency entry in experiment [7] and in experiment [8] was “inactive” each time.

With `CCC(Oc1ccccc1)C(=O)N[C@@H]1C(=O)N2[C@@H]1SC(C)(C)[C@@H]2C(=O)O` (some centres undefined), the Potency entry in experiment [1], in [2], in [3], in experiment [4], in [9] and in experiment [6] was “inactive” in each case. The Potency entry in experiment [7] and in [8] was “inactive” throughout.

Consider `CC[C@@H]1/C=C(\C)C[C@H](C)C[C@H](OC)[C@H]2O[C@@](O)(C(=O)C(=O)N3CCCC[C@H]3C(=O)O[C@H](/C(C)=C/[C@@H]3CC[C@@H](Cl)[C@H](OC)C3)[C@H](C)[C@@H](O)CC1=O)[C@H](C)C[C@@H]2OC`, for which the Potency entry in experiment [1], in [2], in [3], in experiment [4], in [9] and in experiment [6] was “inactive” each time. The Potency entry in experiment [7] and in [8] was “inactive” throughout.

As to `CCC(=O)OCC(=O)[C@@]1(OC(=O)CC)[C@H](C)C[C@H]2[C@H]3[C@H]([C@@H](O)C[C@@]21C)[C@@]1(C)C=CC(=O)C=C1C[C@H]3Cl`, the Potency result in [1], in experiment [2], in [3], in [4], in [9] and in experiment [6] was “inactive” each time. For the same compound, the Potency result in experiment [7] and in [8] was “inactive” each time.
